Screens (PubChem BioAssay)
BoNT F protease: blocks Botulinum neurotoxin F light chain protease. inhibition, % at 10 µM. 0.22% of 360,000 active. Multiplex microsphere protease cleavage assay, flow cytometry; in the data active = inhibition above about 35%, passing the limit was not always enough; inconclusive = no clear call, values can overlap the other calls
BoNT A protease: BoNT A light chain protease inhibition; multiplex microsphere protease substrate cleavage, flow cytometry; inhibition, % at 10 µM; 0.17% of 360,000 active; AID 588499
Anthrax LF inh2: inhibitors of Bacillus anthracis lethal factor protease | 0.12% of 360,000 active | inhibition, % at 10 µM | P15917 | multiplex microsphere protease cleavage assay, LF
Target sequence (P15917 whole entry, looked up): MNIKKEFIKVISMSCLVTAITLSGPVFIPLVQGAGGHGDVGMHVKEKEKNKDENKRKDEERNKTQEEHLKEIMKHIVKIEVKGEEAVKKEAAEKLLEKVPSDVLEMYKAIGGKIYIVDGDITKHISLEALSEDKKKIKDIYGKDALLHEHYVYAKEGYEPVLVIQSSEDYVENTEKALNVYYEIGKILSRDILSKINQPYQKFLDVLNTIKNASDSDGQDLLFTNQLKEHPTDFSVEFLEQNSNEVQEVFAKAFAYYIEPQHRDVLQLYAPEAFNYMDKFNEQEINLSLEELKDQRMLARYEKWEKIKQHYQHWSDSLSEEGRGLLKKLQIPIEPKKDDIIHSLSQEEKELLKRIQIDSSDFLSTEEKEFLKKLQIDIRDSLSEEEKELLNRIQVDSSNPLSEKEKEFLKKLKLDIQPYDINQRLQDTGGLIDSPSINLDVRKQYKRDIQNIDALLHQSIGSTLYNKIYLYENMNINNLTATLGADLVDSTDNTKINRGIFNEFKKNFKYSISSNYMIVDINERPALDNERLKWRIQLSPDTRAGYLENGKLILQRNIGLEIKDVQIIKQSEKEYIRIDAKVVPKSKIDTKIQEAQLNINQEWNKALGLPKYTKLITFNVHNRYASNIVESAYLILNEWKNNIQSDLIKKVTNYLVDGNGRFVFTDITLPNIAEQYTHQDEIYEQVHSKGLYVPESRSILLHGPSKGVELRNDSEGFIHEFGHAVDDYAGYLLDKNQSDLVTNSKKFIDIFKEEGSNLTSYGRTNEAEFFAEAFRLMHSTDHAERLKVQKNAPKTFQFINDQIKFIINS
Vc quorum ag: induces V. cholerae light production without autoinducers | V. cholerae BH1578 lux reporter, luminescence, 6 h | activation, % at 18.7 µM | 0.16% of 350,000 active | AID 588436; in the data active = activation mostly above about 9.7%, no sharp cut-off; inconclusive = no clear call, values can overlap the other calls; inactive = mostly below about 3.7%
Bead autofluor: compound fluorescence in toxin protease inhibitor counterscreen | compound autofluorescence counterscreen, microsphere flow cytometry; hits give high values | fluorescence intensity (test concentration not listed) | 3.1% of 360,000 active | AID 624483; in the data active = fluorescence intensity above about 16000; inconclusive = no clear call, values can overlap the other calls
Numbers stand for hits. Shown are actives, neighbours in structure and some others; about 3.5% of the full set was active somewhere. Cut-off read from the data, not from the text of the source, unless noted: active = inhibition above about 30%; inconclusive = no clear call, values can overlap the other calls; inactive = below that.

How did CC[n+]1c(/C=C2\Sc3ccccc3N2C)ccc2cccc(C)c21 do in these assays?
BoNT F protease: inactive; BoNT A protease: 62; Anthrax LF inh2: inactive; Vc quorum ag: inactive; Bead autofluor: inactive

What do the screens show for `COC(=O)COc1ccc(S(=O)(=O)Nc2ccccc2SC)cc1`?
BoNT F protease: inactive; BoNT A protease: inconclusive; Anthrax LF inh2: inactive; Vc quorum ag: inactive; Bead autofluor: 23132

What do the screens show for `CNc1ccc(Cl)cc1S(=O)(=O)c1ccccc1[N+](=O)[O-]`?
BoNT F protease: inactive; BoNT A protease: inactive; Anthrax LF inh2: inactive; Bead autofluor: inactive

How did Cc1ccc(S(=O)(=O)Nc2cc(C(=O)NCCN3CCCC3)ccc2N2CCCCC2)cc1 do in these assays?
BoNT F protease: inactive; BoNT A protease: inactive; Anthrax LF inh2: inactive; Vc quorum ag: inactive; Bead autofluor: inactive

How did CC1=CC(C)(C)N=C(Nc2nc(C)c3cc(C)cc(C)c3n2)N1 do in these assays?
BoNT F protease: inactive; BoNT A protease: inactive; Anthrax LF inh2: inactive; Vc quorum ag: inactive; Bead autofluor: inactive

How did CCCC(C)C(=O)NC1CCSC1=O (configuration not stated) do in these assays?
BoNT F protease: inactive; BoNT A protease: inactive; Anthrax LF inh2: inactive; Vc quorum ag: inactive; Bead autofluor: 16556

Results for C=CCNC(=S)NNC(=O)c1cccc2ccccc12 ?
BoNT F protease: inactive; BoNT A protease: inactive; Anthrax LF inh2: inactive; Vc quorum ag: inactive; Bead autofluor: 21284

What do the screens show for `O=C(NCc1cccc(F)c1)c1noc2c1CCCC2`?
BoNT F protease: inactive; BoNT A protease: inactive; Anthrax LF inh2: inactive; Vc quorum ag: inactive; Bead autofluor: inactive

How did CCOC(=O)C1(S(=O)(=O)c2ccc(Cl)cc2)CCN(Cc2ccc(Cl)cc2)CC1 do in these assays?
BoNT F protease: inactive; BoNT A protease: inactive; Anthrax LF inh2: inactive; Vc quorum ag: inactive; Bead autofluor: 23017

Results for CCC(C)NC(=O)c1c(C)cc(=O)oc1C (configuration not stated) ?
BoNT F protease: inactive; BoNT A protease: inactive; Anthrax LF inh2: inactive; Vc quorum ag: inactive; Bead autofluor: 20515

Results for COc1cc(/C=N/n2c(C)nnc2C)cc(OC)c1OC ?
BoNT F protease: inactive; BoNT A protease: inactive; Anthrax LF inh2: inactive; Vc quorum ag: inactive; Bead autofluor: inactive

What do the screens show for `COCCCn1c(SCC(=O)N2CCCCC2C)nnc1-c1ccco1` (configuration not stated)?
BoNT F protease: inactive; BoNT A protease: inactive; Anthrax LF inh2: inactive; Vc quorum ag: inactive; Bead autofluor: 16205

What do the screens show for `CCOC(=O)c1sc(NC(=O)c2cc3ccccc3o2)nc1C`?
BoNT F protease: inactive; BoNT A protease: inactive; Anthrax LF inh2: inactive; Vc quorum ag: inactive; Bead autofluor: inactive

Results for Cc1ccc(NC(=O)COc2ccccc2CNC(C)(C)CC(C)(C)C)cc1 ?
BoNT F protease: inactive; BoNT A protease: inactive; Anthrax LF inh2: inactive; Vc quorum ag: inactive; Bead autofluor: 16482

What do the screens show for `N#CN1C2CCC1CC(O)(c1ccccc1)C2` (configuration not stated)?
BoNT F protease: inactive; BoNT A protease: inactive; Anthrax LF inh2: inactive; Bead autofluor: inactive

What do the screens show for `NC(=O)CSc1nnc(-c2ccc(O)cc2)n1Cc1ccco1`?
BoNT F protease: inactive; BoNT A protease: inactive; Anthrax LF inh2: inactive; Vc quorum ag: inactive; Bead autofluor: inactive

What do the screens show for `CCc1ccccc1Nc1nc(N)nc(COC(=O)CCC(=O)c2ccc(F)cc2)n1`?
BoNT F protease: inactive; BoNT A protease: inactive; Anthrax LF inh2: inactive; Vc quorum ag: inactive; Bead autofluor: inactive

Results for CSc1nc(N2CCOCC2)c2ccccc2n1 ?
BoNT F protease: inactive; BoNT A protease: inactive; Anthrax LF inh2: inactive; Vc quorum ag: inactive; Bead autofluor: 23367

What do the screens show for `O=C(NNC(=O)c1ccco1)c1cccc([N+](=O)[O-])c1`?
BoNT F protease: 38; BoNT A protease: inactive; Anthrax LF inh2: inactive; Vc quorum ag: inactive; Bead autofluor: inactive

Results for NC(=O)c1cn(C2CCCCC2)c2ccccc2c1=O ?
BoNT F protease: 41; BoNT A protease: inactive; Anthrax LF inh2: inactive; Vc quorum ag: inactive; Bead autofluor: inactive

How did CCN(CC)CCCN=Cc1c(O)n(CCc2ccc(OC)c(OC)c2)c(=O)[nH]c1=O do in these assays?
BoNT F protease: inactive; BoNT A protease: inconclusive; Anthrax LF inh2: inactive; Vc quorum ag: inactive; Bead autofluor: 21750

How did CCOC(=O)c1c(C)[nH]c(C)c1C(=O)COC(=O)c1nc2nccc(C)n2n1 do in these assays?
BoNT F protease: inactive; BoNT A protease: inactive; Anthrax LF inh2: inactive; Vc quorum ag: inactive; Bead autofluor: inactive
